# TWEAK Fn14 block: inhibitors of TWEAK-Fn14 signaling, primary screen, luciferase reporter cells, uHTS; TWEAK-stimulated Fn14 reporter cells, luciferase luminescence, 8 h; inhibition, % at 10 µM; 2% of 360,000 active; AID 1159606, 2016; in the data active means inhibition above about 50%
# TROY NFkB inh: inhibitors of TROY-driven NF-kB signaling, primary screen, Q293 LMP1-TROYcd cells, NF-kB luciferase, uHTS | Q293 LMP1-TROYcd NF-kB luciferase reporter, 4 h | inhibition, % at 10 µM | 0.98% of 360,000 active;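 active means compounds whose plate-normalised and pattern-corrected inhibition of the luciferase reporter signal at the single screening dose is 50% or more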
# EWS-Fli block: EWS/Fli-driven NR0B1 reporter inhibitors, primary screen, A673 cells, NR0B1 luciferase, luminescence, MLPCN library | viability-normalised | inhibition, % at 12.6 µM | 0.67% of 350,000 active;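 active means mean inhibition of at least 50% after viability correction, with every replicate also passing that limit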;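 further: firefly luciferase signal divided by Alamar Blue viability fluorescence both relative to DMSO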
# PAX8 reporter: inhibitors of PAX8-driven TPO luciferase reporter, primary screen, RMG-I cells, single concentration. SteadyGlo, 24 h. inhibition, % at 12.6 µM. 1.2% of 360,000 active. AID 652154, 2013;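 active means mean replicate inhibition at least 60% with every replicate also reaching 60%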;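 further: luciferase light reporting Pax8 driven TPO promoter activity; plate controls were median of neutral control wells for no effect and mitoxantrone controls for full effect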
# LGR2 antag: inhibitors of bursicon-induced LGR2 CRE-luciferase signal, primary screen, cell-based, HEK293, CRE-luciferase reporter, bursicon stimulation. Drosophila bursicon receptor LGR2 (rickets). 0.35% of 380,000 active. inhibition, % at 9.99 µM. bursicon-stimulated, 4 h;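 active means drop in luminescence signal, shown as inhibition above about 50% in the replicate tests, limit read from the data, passing the limit was not always enough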;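 further: agonist challenge used bursicon conditioned medium at about half maximal strength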
# Active calls of the source: *; nt = no result given. Most compounds without a hit are left out; they make up all but 2.8% or so of the library.
SMILES,TWEAK Fn14 block,TROY NFkB inh,EWS-Fli block,PAX8 reporter,LGR2 antag
O=C1c2ccccc2CN2C(=O)c3ccccc3CN12,7,6,nt,2,2
CCCN1[C@@H]2Cn3c(ccc(C4=CCCC4)c3=O)[C@H]1[C@@H](C(=O)NCCOC)[C@@H]2CO,nt,nt,-5,-2,-12
CCN(CC)C(=O)C1c2ccccc2Oc2ccccc21,61*,-14,6,-4,-7
CCCS(=O)(=O)c1ncc(Cl)c(C(=O)Nc2ccc(S(=O)(=O)Nc3ncccn3)cc2)n1,-1,-18,-3,10,3
C[C@@H]1CN([C@@H](C)CO)C(=O)c2cc(NS(=O)(=O)c3cn(C)cn3)ccc2O[C@H]1CN(C)C(=O)Nc1ccccc1,nt,nt,1,nt,-7
O=C1c2ccccc2C(=O)N1CCCCN(C(=O)c1cc([N+](=O)[O-])cc([N+](=O)[O-])c1)c1ccc(Cl)cc1,-33,-1,-1,83*,-12
COc1ccc(S(=O)(=O)Nc2ccccc2C(=O)Nc2nc(-c3ccc(F)cc3)cs2)cc1OC,92*,59*,nt,nt,25
O=C(/C=C/C(Cl)(Cl)Cl)Nc1ccc(Cl)cc1,-2,1,53*,51,-38
CC(=O)N1CC2(C1)[C@@H](c1ccc(-c3cccc(F)c3)cc1)[C@@H](CO)N2CC1CC1,nt,nt,0,nt,-3
CCn1nc([N+](=O)[O-])c(C(C#N)c2nc3cc(C(F)(F)F)ccc3s2)c(Cl)c1=O (stereo unspecified),-12,65*,nt,nt,6
CCCCCN1C=CC(=C2C(=O)c3ccccc3C2=O)C=C1,77*,78*,91*,99*,104*
CNC[C@@H]1OCCCC[C@H](C)Oc2ccc(NC(=O)CCC(F)(F)F)cc2C(=O)N([C@H](C)CO)C[C@H]1C,nt,nt,0,-19,-5
CC(C)NC(=O)N1CC2(C1)[C@H](c1ccccc1)[C@H](CO)N2Cc1cccnc1,nt,nt,0,nt,-9
COc1ccc(C(=O)Nc2ccc(C)cn2)c(OC)c1,102*,76*,nt,nt,nt
O=C(C[C@H]1C=C[C@H](NC(=O)c2ccncc2)[C@H](CO)O1)NCC1CCCCC1,nt,nt,-7,nt,6
Cc1cc(C2=NNC(=NC3CC3)SC2)c(C)n1-c1ccccc1,96*,47,89*,77*,-4
COc1ccccc1-c1c(C#N)c(N)nc2c1CCc1ccccc1-2,73*,54*,nt,24,21
Nc1ccc(C23CC4CC(CC(O)(C4)C2)C3)cc1,76*,74*,nt,nt,nt
C[C@@H]1CCCCO[C@@H](CN(C)Cc2ccc3c(c2)OCO3)[C@@H](C)CN([C@@H](C)CO)C(=O)c2cc(NC(=O)CCC(F)(F)F)ccc2O1,nt,nt,-10,-5,14
C[C@H](CO)N1C[C@H](C)[C@H](CN(C)S(=O)(=O)c2ccc(Cl)cc2)OCCCC[C@H](C)Oc2ccc(NS(=O)(=O)c3ccccc3)cc2C1=O,nt,nt,7,72*,5
CNC(=S)N/N=C/c1ccc(-c2cccc(C(=O)O)c2)o1,-35,-45,12,-36,65*
CCN(C[C@@H]1N[C@@H](CO)[C@@H]1c1ccc(C2=CCCC2)cc1)C(=O)c1ccncc1,nt,nt,-8,-8,-1
Cc1nn(Cc2ccccc2)c(Cl)c1/C=N/NC(=O)c1cccnc1,-16,-16,-6,2,-26
CCCN(C)C[C@@H]1Oc2cc(C#Cc3ccncc3)ccc2S(=O)(=O)N([C@H](C)CO)C[C@@H]1C,nt,nt,66*,nt,6
C[C@@H]1CN([C@H](C)CO)C(=O)c2cc(NC(=O)Nc3ccccc3)ccc2O[C@@H](C)CCCCO[C@H]1CN(C)C(=O)NC1CCCCC1,nt,nt,nt,nt,35
